Most compounds without a hit are left out; they make up all but 3.2% or so of the library.
ClpP mod: qHTS Assay for Activators of ClpP | Potency, µM (titrated, usually from 57.5 µM) | AID 651965, 2013 | 340,000 compounds, 1.9% hits | purified B. subtilis ClpP, FRET peptide cleavage, 20 min | ATP-dependent Clp protease proteolytic subunit (Bacillus subtilis (strain 168)), P80244; active means well fitted falling curve with a large enough effect; inconclusive means small, poorly fitted or top-dose-only effect; inactive means no such curve, though single readings can be large or run the other way; further: the source files actives as falling curves though it sought activators and does not explain the sign; nearly all actives have a fitted effect of over 65% in size
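Buffer: 100 mM Tris/HCl pH8, 100 mM KCl, 0.05% low protease BSA, 2.5% glycerol, 0.01% Tween-20. ClpP 10 microg/mL final; 20 min RT; delta FRET normalized to ADEP and DMSO controls.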
GLP1R cytotox: cytotoxicity in counter-screen for GLP-1R inverse agonists; HEK293 cAMP-luciferase reporter cells, luminescence, 24 h; Potency, µM (titrated, usually from 38.3 µM), hits mostly inhibitors; 410,000 compounds, 0.13% hits;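 further: loss of luciferase light is scored as toxicity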
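A 23 nL compound transfer followed 12 hours of cell culture at 37 deg C; exposure then lasted 24 hr. Luciferase assay detection reagent was dispensed and plates read for luminescence after a 12 min room-temperature wait.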
GLP1R inv ag: inverse agonists of human GLP-1 receptor; P43220; HEK293 GLP-1R CRE-luciferase, luminescence, 24 h; GLP-1R form is constitutively active; Potency, µM (series often up to 38.3 µM), usual class: inhibitors; 410,000 compounds, 1.6% hits; further: nearly all actives have a fitted effect of over 55% in size
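Stable HEK293 clone (constitutively active GLP-1R + cAMP-response luciferase); 200 cells/uL plated, 12 h pre-culture, compound 24 hr, 37 deg C/5% CO2; detection reagent 12 min RT; luminescence.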
GLP1R ag: activates the human GLP-1 receptor. HEK293 GLP-1R CRE-luciferase, luminescence, 4-6 h; cells express a hypersensitive GLP-1R form. Potency, µM (titrated, usually from 45.6 µM), hits mostly activators. 380,000 compounds, 0.007% hits
A number is an active result; . = inactive; ? = inconclusive; / = no result given. Unless noted, the call rests on the fitted dose curve; in most records, active means well fitted curve in the direction sought with a large enough effect; inconclusive means small, poorly fitted or top-dose-only effect, or another doubt; inactive means no such curve, though single readings can be large; an effect the other way counts as inactive or inconclusive.

SMILES	ClpP mod	GLP1R cytotox	GLP1R inv ag	GLP1R ag
CC(=O)c1ccc(Nc2cc(C)nc3c(C)cc(C)cc23)cc1	/	?	8.91µM	.
CCCNC(=O)Nc1nc2ccccc2s1	.	.	?	.
Cc1cc(C)n(-c2ccc(C(=O)OCc3nnc(-c4ccccc4)o3)cc2)n1	35µM	.	.	.
CC(C)NC(=O)c1ccc(-n2c(-c3ccccc3)cc3c2CCCCC3)cc1	.	.	.	/
CCOC(=O)N1CCN(C(=O)CN(c2cccc(Cl)c2C)S(=O)(=O)c2ccc(C)cc2)CC1	.	.	?	.
CCn1cc(C(=O)NCc2ccncc2)c(=O)c2cc(F)c(N3CCN(C(=O)c4ccco4)CC3)cc21	/	.	.	.
N#Cc1c(C(F)(F)F)cc(-c2cccs2)nc1SCc1ccc(F)cc1	.	.	.	/
COc1ccc(-n2c(C)cc(/C=C3/SC(=S)N(C)C3=O)c2C)cc1	.	.	.	.
Cc1cccc(Cn2c(=O)n(CC3CCC(C(=O)N4CCC(C)CC4)CC3)c(=O)c3sccc32)c1 (stereo not drawn)	.	.	.	/
CC(=O)Nc1ccc(NC(=O)c2oc3c(c2C)-c2nn(Cc4ccccc4Cl)cc2CC3)cc1	20µM	?	?	/
COc1ccc(Cl)cc1S(=O)(=O)Nc1cccc(-c2ccc(N3CCOCC3)nn2)c1	.	.	.	/
Cc1ccc(C)c(OCCC(=O)N2CCN(S(=O)(=O)c3cc(C)ccc3C)CC2)c1	.	.	11.2µM	.
Cc1ccc(S(=O)(=O)N2CCCCC2)cc1NC(=O)c1cncc(Br)c1	11.2µM	.	.	.
COc1ccc(-c2ccc(CCC(=O)O)n2NC(N)=O)cc1	.	.	.	.
O=C(NCc1ccc(Cl)cc1)c1cc2c(s1)-c1ccccc1SC2	32µM	.	?	/
O=C1CSC(c2cn(-c3ccccc3)nc2-c2cc3ccccc3oc2=O)N1Cc1ccco1 (stereo not drawn)	32µM	.	?	.
CC12CC3(C)CC(C)(C1)CC(NC(=O)N1CCCC1)(C2)C3	.	.	10µM	.
Nc1[nH]c(=O)[nH]c(=O)c1N=Cc1ccccc1	28.2µM	.	.	.
CCN=c1scc(-c2ccc(F)cc2)n1/N=C/c1ccccn1	/	.	?	.
Cc1ccccc1NC(=O)c1c(NC(=O)c2ccco2)sc2c1CCC(C(C)(C)C)C2 (stereo not drawn)	.	.	.	/
CCOc1ccc(-c2cc(C(=O)Nc3ccc(C)c(NS(C)(=O)=O)c3)[nH]n2)c(C)c1	.	?	7.1µM	.
COC(=O)c1ccc(NC(=O)COc2ccccc2C(=O)Nc2ccccc2)cc1	.	/	/	/
CCOC(=O)c1cc2c(ccn2-c2ccc(F)cc2)n1CC(=O)N1CCN(C(=O)c2ccco2)CC1	31.6µM	.	.	.
Cc1nc(SCC(=O)Nc2c(C)n(C)n(-c3ccccc3)c2=O)nc(C)c1C	.	.	.	.
Clc1ccc(-c2noc3ncnc(N4CCCCC4)c23)cc1	.	.	.	.
SMILES	ClpP mod	GLP1R cytotox	GLP1R inv ag	GLP1R ag
COc1ccc(-c2ccccc2)cc1NCc1ccc(OC)c(OC)c1	28µM	.	.	.
COc1ccc(NC(=O)c2cc3cc(OC)ccc3oc2=O)cc1	.	.	.	.
N=c1ccccn1CC(O)COc1ccccc1 (stereo not drawn)	?	.	.	.
CCOC(=O)c1c(-c2ccccc2)nc2ccccn12	.	.	.	.
O=C(COc1cccc(OC(F)F)c1)Nc1ccc(SC(F)F)cc1	.	.	10µM	.
Nc1ccccc1C(=O)NNC1=C(C(=O)C(F)(F)F)CCC1	/	?	?	.
Cc1cccc(C(=O)Nc2ccc(C(=O)Nc3ccc(O)cc3)cc2)c1	.	?	2.82µM	.
CSc1nc(=O)c2c(n1C)NC(=O)CC2c1cc(F)cc(F)c1 (stereo not drawn)	.	.	.	/
Cc1cc(C)c(NC(=O)CSc2nc(=O)n(Cc3ccco3)c3c2CCC3)c(C)c1	.	.	.	/
Nc1ccc2c(c1)C(=O)N(c1ccc3ccccc3c1)C2=O	.	/	/	/
CCc1ccc(C(=O)Nc2cccc(-c3nc4cc(C(C)C)ccc4o3)c2)cc1	25µM	.	.	.
CCc1sc(C(=O)N2CCCN(C)CC2)cc1Br	.	.	?	.
CCN(CC)C1CCN(C(=O)c2cc(COc3ccccc3SC)on2)C1 (stereo not drawn)	.	.	7.1µM	.
CC1(C)Cc2c(C#N)c(NCCCO)nc(-c3ccccc3)c2CO1	.	.	.	.
COc1ccc(CNC(=O)c2ccc(-c3nc(CSc4ccc(C)cc4)c(C)o3)cc2)cc1OC	.	.	.	/
O=C(O)CC1NC(=S)N(Cc2ccccc2)C1=O (stereo not drawn)	.	?	7.9µM	.
CC(C)(C)c1ccc(OCCCC(=O)Nc2cccc(S(=O)(=O)N3CCOCC3)c2)cc1	.	.	7.9µM	.
Cc1cccc(C(=O)N[C@H](C(=O)Nc2cc(S(=O)(=O)N3CCCCC3)ccc2C)C(C)C)c1	.	.	10µM	.
CN1CCc2c(sc3c2C(=O)NC(c2ccccc2)N3)C1 (stereo not drawn)	.	.	.	.
Cc1ccc(-n2nc(CO)c(C(=O)NC(C)c3ccccc3)n2)cc1C (stereo not drawn)	35µM	.	?	/
CCSc1nc(-c2ccc(OC)cc2)n(-c2nc3ccccc3s2)n1	28µM	.	.	.
CCOc1ccc(-n2c(=O)c3c(C)c(C)sc3n(CC(=O)NCCc3ccccc3)c2=O)cc1	.	.	.	/
CCOC(=O)c1ccc(NC(=O)Cn2c(C)nc3c(sc(=S)n3CC)c2=O)cc1	.	.	.	.
O=C(CSc1nnc(-c2cccs2)n1CC1CCCO1)N1CCCC1 (stereo not drawn)	.	.	.	.
COc1ccc2oc(=O)c(C(=O)NCCc3c(C)[nH]c4c(Cl)cccc34)cc2c1	.	.	.	.
SMILES	ClpP mod	GLP1R cytotox	GLP1R inv ag	GLP1R ag
CCc1nc2sc(C#N)c(N)c2c2c1CCCC2	28.2µM	.	.	?
O=C(NCc1ccccc1)c1nnc(Cc2cccc(F)c2)o1	.	.	.	/
O=C(NCc1cccc(Cl)c1)c1cc2c(s1)-c1ccccc1SC2	?	.	.	/
Clc1ccccc1C(c1ccccc1)(c1ccccc1)n1ccnc1	.	.	10µM	.
O=c1[nH]ncc(N2CCCC2)c1Cl	/	.	.	.
Nc1ncn(C(=S)Nc2ccccc2)n1	.	4.47µM	?	.
CC(C)NC(C(=O)Nc1cc(Cl)cc(Cl)c1)c1ccccc1 (stereo not drawn)	28µM	.	7.9µM	.
CCc1ccc(-n2nc(CO)c(C(=O)NCCCc3ccccc3)n2)cc1	28µM	.	.	/
